HepG2 tox – counter-screen for TGF-b inhibitors: cytotoxicity in HepG2 cells. HepG2 CAGA-GFP viability, ATP luminescence, 18 h. 410,000 compounds, 0.76% hits. Potency, µM (highest dose often 46.1 µM), for the others: at the highest dose activity change, negative = cytotoxicity, most hits filed as cytotoxic
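CellTiter-Glo luminescence gave cytotoxicity after 18 hours at 37 degrees C. The cells were HepG2 CAGA-GFP in 1% FBS DMEM, stimulated with 500 pg/mL TGF-beta after compound addition. %Activity was normalised to no-cell wells (complete cell-killing) and DMSO (no toxicity), and curves were fitted and classified.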
DT40 TDP1 no CPT – qHTS for Inhibitors of human tyrosyl-DNA phosphodiesterase 1 (TDP1): qHTS in cells in absence of CPT; 420,000 compounds, 15% hits; Potency, µM (highest dose often 46.2 µM), for inactives: at the highest dose activity change, negative = growth inhibition, actives largely listed as inhibitors; DT40 Tdp1-/- hTDP1 cells, no CPT, ATP luminescence, 48 h; note: % is set by controls: 0 for no effect and ±100 for the full control effect; nearly all actives have a fitted effect of over 55% in size
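Chicken DT40 Tdp1-/- cells stably complemented with human TDP1 were seeded at 400 cells/well with DMSO in place of 20 nM camptothecin. After compound pinning, cells grew at least 48 hr at 37 °C; viability read by CellTiter-Glo luminescence.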
TGFb SMAD3 inh – blocks TGF-b signaling | 410,000 compounds, 1.2% hits | Potency, µM (top dose mostly 46.1 µM), for inactives: top-dose activity, negative = inhibition, actives largely listed as inhibitors | HepG2 CAGA-GFP TGF-b/SMAD3 reporter, GFP fluorescence, 18 h; TGF-beta stimulated, 500 pg/mL final; note: % is set by controls: 0 for no effect and ±100 for the full control effect; nearly all actives have a fitted effect of over 65% in size
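HEPG2 CAGA-GFP, 1000 cells/well; 2 h settle, 37 C; cpd via pin tool; TGF-b 500 pg/mL final; 18 h, 37 C; GFP imaging ex488/em500-530; %Activity normalised to -TGF-b and +DMSO controls; CRC fit, curve class.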
ATXN viability – viability counter-screen for ATXN expression inhibitors | AID 651635 | 400,000 compounds, 0.49% hits | S2 cells (HEK-293 line with an ATXN2-luciferase reporter) viability, CellTiter-Fluor protease fluorescence, 24 h | Potency, µM (titrated, usually from 56.7 µM), most hits filed as cytotoxic; note: nearly all actives have a fitted effect of over 40% in size
ATXN2 expr inh – ATXN2 expression inhibition. HEK-293 ATXN2-luciferase reporter, luminescence, 24 h. Potency, µM (titrated, usually from 57 µM), without a hit: at the top dose activity change, negative = inhibition, hits mostly inhibitors. 360,000 compounds, 0.72% hits. AID 1745845; note: % is set by controls: 0 for no effect and ±100 for the full control effect; nearly all actives have a fitted effect of over 55% in size
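ATXN2-luciferase reporter cells (luciferase flanked by upstream and downstream ATXN2 gene portions) were treated 24 h at 37 °C with compounds at up to 57 uM. SteadyGlo luminescence gave expression; GF-AFC fluorescence gave viability.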
DT40 TDP1 CPT – growth inhibition of DT40 Tdp1-/-;hTDP1 cells with camptothecin (screen for TDP1 inhibitors) | Potency, µM (series often up to 46.2 µM), for the others: top-dose activity change, negative = growth inhibition, usual class: inhibitors | chicken DT40 Tdp1-/-;hTDP1 cells + 20 nM CPT, ATP luminescence, 48 h | 420,000 compounds, 12% hits | AID 686979; note: % is set by controls: 0 for no effect and ±100 for the full control effect; nearly all actives have a fitted effect of over 55% in size
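Cell growth measured by CellTiter-Glo luminescence after a minimum 48 h, 37 C compound exposure with 20 nM CPT in Tdp1-knockout DT40 cells stably expressing hTDP1, seeded 400/well; qHTS titration format.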
* marks the source's active call; other numbers are inactive results; i = inactive; ? = inconclusive; . = no result shown; [ ] = dose if it differs, or a comment. Most compounds without a hit are left out; they make up all but 17% or so of the library. Calls come from the whole dose curve; as a rule, active = well fitted curve in the direction sought with a large enough effect; inconclusive = small, poorly fitted or top-dose-only effect, or another doubt; inactive = no such curve, though single readings can be large; an effect the other way counts as inactive or inconclusive. Potency is the fitted concentration of half-maximal effect.

SMILES	HepG2 tox	DT40 TDP1 no CPT	TGFb SMAD3 inh	ATXN viability	ATXN2 expr inh	DT40 TDP1 CPT
Cc1cc(C(=O)N/N=C/c2cc(Br)cc([N+](=O)[O-])c2O)c2ccccc2n1	1.6%	?	-12.5%	i	?	?
N/N=C(/Cc1nc2ccccc2[nH]1)c1ccc([N+](=O)[O-])cc1	-1.3%	?	-19.9%	i	38.7%	25.9µM*
O=C(Nc1cccc(F)c1)c1ccc(-c2ccccc2)s1	-26.7%	?	-7.8%	?	21.1%	?
COc1ccc(-c2nc3n(n2)C(c2ccccc2)C(C(=O)Nc2cccnc2)=C(C)N3)cc1 (centres undefined)	-27.7%	-23.0%	-11.1%	i	-4.0%	-26.7%
CCOC(=O)c1c(C)n(-c2ccccc2)c2ccc(OC(=O)c3cc(OC)cc(OC)c3)cc12	-8.3%	20.6µM*	-3.7%	i	1.7%	?
CCc1cc(C(=O)N=Nc2c(O)[nH]c3c(Br)cc(Br)cc23)c2ccccc2n1	14.4%	?	-18.6%	i	-13.5%[11.3 µM]	20.6µM*
CCOC(=O)N1CCC(NC(=O)c2cc(COc3c(C)cccc3C)on2)CC1	-21.6%	?	-23.3%	i	-17.5%	?
COc1ccc(NC(=O)c2cc3ccccn3n2)cc1	-21.8%	-6.2%	-5.5%	i	-17.3%	-12.9%
Cc1ccc(S(=O)(=O)N(C)C[C@@H]2Oc3ccc(NC(=O)CCC(F)(F)F)cc3CC(=O)N([C@@H](C)CO)C[C@@H]2C)cc1	-0.9%	5.8µM*	?	i	-14.3%	4.11µM*
COc1ccc(/C=N/NC(=O)CN2CCSCC2)cc1C	-14.4%	-7.2%	9.6%	i	1.7%	3.1%
CCOc1ccc(-c2nnc(SCC(=O)NCc3ccccc3)nc2-c2ccc(OCC)c(OC)c2)cc1OC	-35.4%	?	-4.8%	.	.	?
Nc1nc(-c2ccc3c(c2)NC(=O)CO3)cs1	1.6%	-25.1%	1.6%	i	0.7%	?
CCCC/C=C/[C@H](c1ccccc1)[C@H](CO)Cc1cccnc1	-40.9%	16.4µM*	?	i	-3.7%	?
Cc1cc(C)c2oc(-c3cccc(NC(=O)COc4ccc(Cl)cc4C)c3C)nc2c1	3.8%	-0.9%	-3.7%	.	.	5.01µM*
O=C(Cc1cc2ccccc2o1)NCc1ccc(F)cc1	-15.6%	23.1µM*	2.4%	i	.	20.6µM*
O=C(NCCc1ccc(Cl)cc1)C1CCCO1 (centres undefined)	0.5%	-9.0%	-13.4%	i	-10.9%	7.7%
COc1cc(/C=C/C(=O)c2ccc(NS(=O)(=O)c3ccc(C)cc3)cc2)ccc1OC(F)F	-40.8%	18.4µM*	0.0%	?	?	?
COc1cccc(CNC(=O)c2ccc(CNS(=O)(=O)c3ccc(C)cc3)cc2)c1	-22.3%	?	-0.3%	i	-6.6%	?
CCOC(=O)c1c(CSc2cccs2)n(C)c2cc(Br)c(O)c(CN(C)C)c12	-25.2%	18.4µM*	?	i	-32.3%	16.4µM*
CCOc1nc(Nc2ccc(OC)cc2OC)nc(OCC)n1	-19.6%	16.4µM*	-20.1%	i	.	-22.5%
O=C(CSc1nc2ccccc2c(=O)n1Cc1ccco1)c1ccccc1	-36.2%	20.6µM*	-3.1%	i	13.1%	16.4µM*
CNc1nc(SC(C)C(=O)Nc2ccc(Cl)c(Cl)c2)nc(N2CCOCC2)n1 (centres undefined)	2.3%	-32.5%	19.8%	i	-20.1%	?
Cc1sc(-n2c(C)cc(C=O)c2C)c(C(=O)O)c1C	12.2%	-15.5%	0.8%	i	0.5%	-2.3%
COc1cc(C2C(C#N)=C(N)OC3=C2C(=O)CC(C)(C)C3)ccc1OCCN1CCOCC1 (centres undefined)	14.1%	-13.8%	15.3%	i	20.2%	-1.2%
Cc1cccc(N2CCN(C3=NC(=O)C(Cc4ccccc4)S3)CC2)c1 (centres undefined)	-3.8%	14.6µM*	-25.3%	i	2.4%	?
SMILES	HepG2 tox	DT40 TDP1 no CPT	TGFb SMAD3 inh	ATXN viability	ATXN2 expr inh	DT40 TDP1 CPT
O=C(O)/C=C/C(=O)Nc1ccccc1SC(F)(F)F	3.3%	20.6µM*	0.7%	i	1.9%	7.31µM*
COC(=O)c1ccc2nc(-c3ccco3)c(Cc3cccc(Cl)c3)n2c1	.	16.4µM*	.	i	-0.9%	?
CCn1c2ccccc2c2cc(NC(=O)COC(=O)c3cc(OC)c(OC)cc3OC)ccc21	-10.6%	20.6µM*	?	?	?	20.6µM*
C/C(=N\NC(=O)c1ccc(Cl)c(Cl)c1)c1ccc(Br)s1	-16.8%	1.46µM*	-4.7%	i	?	1.46µM*
Cc1ccc(C(=O)c2cc([N+](=O)[O-])ccc2N2CCCCC2)c(C)c1	-10.5%	0.651µM*	?	?	-22.8%	1.03µM*
Cc1sc2nc(C(C)C)nc(SCC(=O)N3CCOCC3)c2c1C	-21.7%	?	1.3%	i	2.3%	-27.1%
Cc1nc2ccc(NC(=O)c3ccc(Cl)c(S(=O)(=O)N(C)c4ccccc4)c3)cc2s1	-13.2%	3.26µM*	-21.1%	?	?	13µM*
Cc1ccc(S(=O)(=O)CCC(=O)N2CCN(c3nc4c(C)c(Cl)ccc4s3)CC2)cc1	-13.3%	3.26µM*	?	i	-4.5%	2.59µM*
O=S1(=O)CCOC[C@H](Cc2ccccc2)N1Cc1cccc(F)c1	-4.6%	?	?	i	-2.7%	-0.5%
CCOc1ccc(S(=O)(=O)N2CCN(c3ccccc3OC)CC2)c2cccnc12	1.6%	23.1µM*	-10.2%	i	1.0%	?

Bioassay records: PubChem, National Center for Advancing Translational Sciences (NCATS)
